Here are results for 40 compounds from PubChem BioAssay (Tox21).

Results filed as inconclusive are left out. A call without a number means that no potency is given here. Unmarked numbers belong to inactive results. Activity calls are given as the source filed them. Calls come from the whole dose curve; as a rule, active = well fitted activation curve with a large enough effect in the signal ratio in the repeat runs (not every such curve was filed as active); inconclusive = weak or mixed curves; inactive = flat fitted curve, though single readings scatter; the % refers to the signal ratio.
Potency is the fitted concentration of half-maximal effect.

This assay in a line: p53 small molecule agonists, cell-based qHTS assay (AID 1963582). Particulars: HCT-116 p53RE-bla reporter, beta-lactamase FRET ratio, 16 h; series mostly up to 66 µM. From the text:
National Center for Advancing Translational Sciences [NCATS]
Division of Preclinical Innovation [DPI]
U.S. Environmental Protection Agency [EPA]
National Institutes of Environmental Health Sciences [NIEHS]
National Toxicology Program [NTP]
U.S. Food and Drug Administration [FDA]
p53, a tumor suppressor protein, is activated following cellular insult, including DNA damage and other cellular stresses. The activation of p53 regulates cell fate by inducing DNA repair, cell cycle arrest, apoptosis, or cellular senescence. The activation of p53, therefore, is a good indicator of DNA damage and other cellular stresses. […] The activation of the reporter gene under culture conditions can be detected by fluorescence intensity. This cell line was used to screen the Tox21 10K compound library in a 1536-well plate format and to identify agonists that activate the p53 signaling pathway.
Tox21 Assay Protocol Summary:
The p53RE-bla cells were dispensed at 4,000 cells/5 ul/well in 1536-well black wall/clear bottom plates using a Multidrop dispenser. After the assay plates were incubated at a 37 C/5% CO2 incubator for 5 hours, 23 nL of compounds dissolved in DMSO, positive controls or DMSO only was transferred to the assay plate by a pin tool. The plates were incubated at 37 C for 16 hours. After 1 uL of LiveBLAzerTM B/G FRET substrate was added using a Flying Reagent Dispenser, the plates were incubated at room temperature for 2 hours, and fluorescence intensity was measured by an Envision plate reader.
On the technique in general: In qHTS, concentration-response curves come from the screen itself.
`Oc1cc2c(cc1O)[C@H]1c3ccc(O)c(O)c3OC[C@@]1(O)C2`: the Potency entry is “inactive”.
The same measure, in the same setting: next, `CC1=NN(c2cc(S(=O)(=O)O)ccc2Cl)C(=O)C1N=Nc1ccccc1` (stereo not given): “inactive”.
Consider `COc1ccc2cc(CCC(C)=O)ccc2c1`, for which the Potency result was “inactive”.
On the same count and under the same terms, the entry for `COC(=O)[C@@H](N)Cc1ccc(O)c(O)c1` is “inactive”; for `CCN(Cc1cccc(S(=O)(=O)O)c1)c1ccc(C(=C2C=CC(=[N+](CC)Cc3cccc(S(=O)(=O)O)c3)C=C2)c2ccccc2S(=O)(=O)[O-])cc1` it is “inactive”.
With `CC/C=C\CCOC(C)OCC` (stereo not given), the Potency entry was “inactive”.
Still for that read-out and setting: next, `Fc1ccc(C(c2ccc(F)cc2)N2CCNCC2)cc1`: “inactive”; `Nc1cc(Cl)c([N+](=O)[O-])cc1O`: “inactive”; `Nc1nc(Cl)nc2c1ncn2[C@H]1C[C@H](O)[C@@H](CO)O1`: 0.572 µM (active).
Still for that read-out and setting: the entry for `O=C(O)COc1nn(Cc2ccccc2)c2ccccc12` is “inactive”; for `Nc1ccc(N=Nc2ccc(N)cc2)cc1` it is “inactive”.
Still for that read-out and setting: next, `CC(C)c1ccccc1N`: “inactive”; `C=Cc1ccc(O)c(OC)c1`: “inactive”.
With `CC1(C)[C@@H](O)CC[C@]2(C)[C@H]3C(=O)C=C4[C@@H]5C[C@@](C)(C(=O)O)CC[C@]5(C)CC[C@@]4(C)[C@]3(C)CC[C@@H]12`, the Potency result was “inactive”.
On the same count and under the same terms, the entry for `C[C@H]1c2cccc(O)c2C(O)=C2C(=O)[C@]3(O)C(O)=C(C(N)=O)C(=O)[C@@H](N(C)C)[C@@H]3[C@@H](O)[C@@H]21` is “inactive”.
Still for that read-out and setting: next, `CCCCCCCCCCC[C@@H](C[C@@H]1OC(=O)[C@H]1CCCCCC)OC(=O)[C@H](CC(C)C)NC=O`: “inactive”.
Take `CO`: the Potency entry is “inactive”.
On the same count and under the same terms, the entry for `NC(=O)Cn1c(=O)cc(CCN2CCN(c3nccc4sccc34)CC2)c2ccc(F)cc21` is “inactive”.
Still for that read-out and setting: the entry for `NC(N)=N/N=C/c1c(Cl)cccc1Cl` is “inactive”; for `COc1cc([C@@H]2c3cc4c(cc3[C@@H](O[C@@H]3O[C@@H]5CO[C@@H](C)O[C@H]5[C@H](O)[C@H]3O)[C@H]3COC(=O)[C@H]23)OCO4)cc(OC)c1O` it is 1.14 µM (active).
As to `O=C1OC(=O)c2cc(Oc3ccc4c(c3)C(=O)OC4=O)ccc21`, the Potency result is “inactive”.
Same read-out and setting: next, `CCCN(CCc1cccs1)[C@H]1CCc2c(O)cccc2C1`: “inactive”; `CC1(O)CSC(C)(O)CS1` (stereo not given): “inactive”.
Same read-out and setting: the entry for `COc1cc([N+](=O)[O-])ccc1N` is “inactive”; for `CCN(CC)c1ccc2c(-c3ccccc3C(=O)O)c3ccc(=[N+](CC)CC)cc-3oc2c1` it is “inactive”.
On the same count and under the same terms, next, `CC(C)(C)c1cc(CO)cc(C(C)(C)C)c1O`: “inactive”; `CN(C)c1ccc(C=O)cc1`: “inactive”.
In the case of `Clc1cc(Cl)c2c(c1)N=C1CCCCCN1C2`, the Potency entry was “inactive”.
On to `CCN(CC)c1cccc(O)c1`, for which the Potency result was “inactive”.
The same measure, in the same setting: next, `CC(=O)OC(C)C[N+](C)(C)C` (stereo not given): “inactive”; `CC(=O)[O][Al]`: “inactive”.
On the same count and under the same terms, the entry for `CC(C)COC(=O)CC(C(=O)OCC(C)C)S(=O)(=O)O` (stereo not given) is “inactive”.
Still for that read-out and setting: next, `CC(=O)Oc1ccc(C2(c3ccc(OC(C)=O)cc3)Oc3ccccc3NC2=O)cc1`: 4.46 µM (active); `C[C@H]1[C@H](NC(=O)/C(=N/OC(C)(C)C(=O)O)c2csc(N)n2)C(=O)N1S(=O)(=O)O` (stereo in doubt): “inactive”.
Regarding `[O-][N+](=Nc1ccccc1)c1ccccc1`, the Potency result was “inactive”.
The same measure, in the same setting: the entry for `CCN1CCOCC1` is “inactive”; for `O=C(/C=C/c1ccc(O)c(O)c1)O[C@@H](C(=O)O)[C@@H](OC(=O)/C=C/c1ccc(O)c(O)c1)C(=O)O` it is “inactive”.
On to `C[C@](N)(Cc1ccc(O)cc1)C(=O)O`, for which the activation is -6.7% [at 5.99 µM].
With `COc1ccccc1N1CCN(CC(O)COc2cccc3ccccc23)CC1` (stereo not given), the Potency result is “inactive”.
On the same count and under the same terms, the entry for `CCCc1ccc(OCC(=O)N2CCN(C(=O)COc3ccc(CCC)cc3OC)CC2)c(OC)c1` is “inactive”.
